Measured values published in PubChem BioAssay (NCATS).
Inconclusive results are not listed. Calls of active or inactive are those of the source. Calls come from the whole dose curve; as a rule, active = well fitted inhibition curve with a large enough effect; inconclusive = small, poorly fitted or top-dose-only effect; inactive = flat fitted curve, though single readings scatter.

What was measured:
Assay in all cases: qHTS profiling for inhibitors of Plasmodium falciparum proliferation (AID 504749); note: nearly all actives have a fitted effect of over 60% in size
Conditions in all cases: P. falciparum in erythrocytes, SYBR Green DNA, 72 h; series mostly up to 28.7 µM
CP265 = system: CP265
In short: (§1)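 Fluorescence of SYBR Green-bound parasite DNA, read at 485/535 nm, served as the growth measure. Infected erythrocytes were cultured with compound 72 h; artemisinin (0.29 uM) and DMSO wells defined the normalization range.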

CP266 = system: CP266
In short: as §1

CP268 = system: CP268
In short: as §1

CP269 = system: CP269
In short: as §1

CP286 = system: CP286
In short: as §1

CP291 = system: CP291
In short: as §1

CP297 = system: CP297
In short: as §1

CP305 = system: CP305
In short: as §1

CP315 = system: CP315
In short: as §1

CP325 = system: CP325
In short: as §1

CP329 = system: CP329
In short: as §1

CP335 = system: CP335
In short: as §1

DFO2036 = system: DFO2036
In short: as §1

DIV14 = system: DIV14
In short: as §1

DIV17 = system: DIV17
In short: as §1

DIV30 = system: DIV30
In short: as §1

Dd2 = system: Dd2
In short: as §1

ECU = system: ECU
In short: as §1

FAB9 = system: FAB9
In short: as §1

GB4 = system: GB4
In short: as §1

HB3 = system: HB3
In short: as §1

ICS = system: ICS
In short: as §1

JCK = system: JCK
In short: as §1

N140 = system: N140
In short: as §1

P93_24 = system: P93_24
In short: as §1

P94_40 = system: P94_40
In short: as §1

PAD = system: PAD
In short: as §1

PC15 = system: PC15
In short: as §1

PC26 = system: PC26
In short: as §1

PC49 = system: PC49
In short: as §1

SC27B = system: SC27B
In short: as §1

TAB109 = system: TAB109
In short: as §1

TAB113 = system: TAB113
In short: as §1

TAB165 = system: TAB165
In short: as §1

W2 = system: W2
In short: as §1

Measured: Potency

CC(C)CN(C[C@@H](OP(=O)(O)O)[C@H](Cc1ccccc1)NC(=O)O[C@@H]1CCOC1)S(=O)(=O)c1ccc(N)cc1
inactive: all assays above
